The text below walks through data of the supplement of paper PMC6555819.

Common to all, as to assay: PBM binding z-score (relative to random genomic background probes); higher = stronger binding; sequences stand for … in GC…GCGATTGACAGCGTAGAATGAAGG
The subject of assay [1] is FXR:RXRa (NR concentration 270 nM, RXRa partner concentration 90 nM). An outline of the steps:
(§1)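 Antibodies against each partner of ligand-free nuclear receptor dimers (one per run) detected binding on custom Agilent 4×180K protein-binding microarrays after 1 h incubation. The double-stranded probes had 34-nt variable regions carrying direct-repeat seeds, single-nucleotide variants, half-site ablations and random human genomic background sequences. Binding z-scores, from regression-normalized fluorescence, use the random background probes as reference.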

The test system of assay [2] is LXRa:RXRa (NR concentration 270 nM, RXRa partner concentration 90 nM). In short, it runs like this:
as §1

In assay [3] the test system is LXRa homodimer (NR concentration 270 nM). In short, it runs like this:
as §1

Assay [4] relates to LXRb:RXRa (NR concentration 270 nM, RXRa partner concentration 90 nM). In short, it runs like this:
as §1

Assay [5] relates to LXRb homodimer (NR concentration 270 nM). In short, it runs like this:
as §1

The subject of assay [6] is PPARa:RXRa (NR concentration 270 nM, RXRa partner concentration 90 nM). An outline of the steps:
as §1

For assay [7], the system named is PPARg:RXRa 270nM:90nM, anti-RXR (NR concentration 270 nM, RXRa partner concentration 90 nM). In short, it runs like this: as §1
The test system of assay [8] is PPARg:RXRa 30nM:10nM, anti-RXR (NR concentration 30 nM, RXRa partner concentration 10 nM). An outline of the steps: as §1
Assay [9] deals with PPARg:RXRa 90nM:30nM, anti-RXR (NR concentration 90 nM, RXRa partner concentration 30 nM). In short, it runs like this:
as §1

In assay [10] the test system is PPARg:RXRa DBDmut IVT, anti-RXR (DBD mutation: RXRa K156A/R161A, NR concentration 270 nM, RXRa partner concentration 90 nM). In short, it runs like this:
as §1

Assay [11] has as its system PPARg:RXRa IVT, anti-PPARg (NR concentration 270 nM, RXRa partner concentration 90 nM). In short, it runs like this: as §1
Assay [12] relates to PPARg DBDmut:RXRa IVT, anti-PPARg (DBD mutation: PPARg1 K132A/R137A, NR concentration 270 nM, RXRa partner concentration 90 nM). An outline of the steps: as §1
The subject of assay [13] is PPARg DBDmut IVT, anti-PPARg (DBD mutation: PPARg1 K132A/R137A, NR concentration 270 nM). An outline of the steps:
as §1

The subject of assay [14] is PPARg homodimer (NR concentration 180 nM). An outline of the steps:
as §1

In assay [15] the test system is PXR:RXRa (NR concentration 270 nM, RXRa partner concentration 90 nM). In short, it runs like this: as §1
The test system of assay [16] is PXR homodimer (NR concentration 270 nM). An outline of the steps: as §1
For assay [17], the system named is RARa:RXR (NR concentration 270 nM, RXRa partner concentration 90 nM). In short, it runs like this: as §1
The subject of assay [18] is RARa homodimer (NR concentration 270 nM). An outline of the steps: as §1
For assay [19], the system named is RARb:RXRa (NR concentration 270 nM, RXRa partner concentration 90 nM). An outline of the steps: as §1

In the case of CCTTACGGTTCACTGACAGGTTATAGCATTTGGA, the PBM binding z-score in [1] was determined as 1.66; in assay [2], 2.43; in assay [3] it was 1.04; in [4], 1.89; in assay [5], 0.471; in assay [6], 2.33. Further, the PBM binding z-score in assay [7] was found to be 1.08; in assay [8] it was 0.683; in [9] it was 0.771; in assay [10], 0.62; in assay [11], 0.00685; in assay [12] it was 0.829. Also, the PBM binding z-score in assay [13] came to 0.643; in assay [14] it was 1.64; in assay [15], 2.14; in assay [16] it was 0.911; in assay [17], 2.41; in assay [18], 1.71. For the same sequence, the PBM binding z-score in [19] came out at 1.16.
For TTAACAAGGTGAAAGGTCGTTGATGCACGCCTTG, the PBM binding z-score is 3.99 in [1]; 3.48 in assay [2]; 0.202 in assay [3]; 2.81 in assay [4]; -0.19 in assay [5]; 6 in assay [6]. For the same sequence, the PBM binding z-score in assay [7] came out at 8.81; in [8], 9.66; in [9] it was 9.79; in [10], 4.84; in assay [11] it was 5.57; in [12] it was 0.666. The PBM binding z-score in assay [13] is 0.131; in [14], 2.13; in assay [15], 3.92; in [16], 0.791; in assay [17], 5.73; in [18], -0.215. The same sequence displayed a PBM binding z-score in assay [19] of 3.09.
As to ACTCGGAGGATAAAGGTCAGAGCTACGCCAGTGA, the PBM binding z-score in assay [1] amounted to 3.3; in assay [2] it was 3.42; in assay [3], 1.27; in [4], 2.83; in [5], 0.273; in assay [6], 4.23. The PBM binding z-score was 6.4 in assay [7]; 5 in assay [8]; 6.8 in assay [9]; 0.595 in assay [10]; 3.02 in assay [11]; -0.0489 in assay [12]. The PBM binding z-score in assay [13] amounted to 0.296; in assay [14] it was 4.61; in [15] it was 3.25; in [16], 0.221; in [17] it was 4.24; in assay [18] it was 2.08. Also, in [19], the PBM binding z-score came out at 4.01.
In the case of CGTCCAAGGTCAGAGAGGTCAGTGTATGCCGAGT, the PBM binding z-score in assay [1] came to 6.02; in [2], 5.1; in [3] it was 3.33; in [4], 4.4; in assay [5], 0.458; in assay [6], 4.71. Further, the PBM binding z-score is 3.98 in assay [7]; 0.927 in [8]; 2.53 in [9]; 2.75 in assay [10]; 3.39 in [11]; -0.0469 in [12]. In addition, the PBM binding z-score amounted to 0.446 in [13]; 3.62 in assay [14]; 5.92 in [15]; 12.1 in assay [16]; 5.19 in assay [17]; 1.5 in assay [18]. The sequence also came in with a PBM binding z-score in [19] of 5.16.
On to CCTGCTAGGACAATGGTCAGCTAAAGCAGCTCGC, for which the PBM binding z-score is -0.67 in assay [1]; -0.803 in [2]; -0.499 in assay [3]; -0.869 in assay [4]; -1.1 in assay [5]; -0.776 in [6]. Further, the PBM binding z-score in [7] is 1.2; in [8], -0.505; in assay [9] it was 0.711; in [10], 0.194; in [11], -0.56; in [12] it was -1.25. In addition, the PBM binding z-score in [13] is -2.24; in [14], -1.14; in assay [15], -0.961; in assay [16], -0.715; in [17] it was -0.928; in assay [18] it was -0.846. In [19], the PBM binding z-score worked out at 0.219.
CATACAGGGTCATCTAGGCCAGAGTAGGGACGGC: the PBM binding z-score in assay [1] amounted to 6.67; in assay [2], 4.77; in [3], 0.311; in [4] it was 3.7; in assay [5], 0.71; in [6], 5.58. Also, the PBM binding z-score is 5.22 in [7]; 2.16 in assay [8]; 4.02 in [9]; 1.89 in assay [10]; 3.92 in assay [11]; 1.57 in [12]. Also, the PBM binding z-score in [13] came out at 0.152; in assay [14], 1.63; in assay [15], 3.65; in assay [16], 0.88; in [17], 4.05; in assay [18], 0.656. The same sequence showed a PBM binding z-score in [19] of 4.3.
